# Measurements reported in PubChem BioAssay (NCATS).
# Records with an inconclusive call do not appear. Activity calls are given as the source filed them. Calls come from the whole dose curve; as a rule, active = well fitted inhibition curve with a large enough effect; inconclusive = small, poorly fitted or top-dose-only effect; inactive = flat fitted curve, though single readings scatter.
# Test system: ECU
# Assay: qHTS profiling for inhibitors of Plasmodium falciparum proliferation (AID 504749); note: nearly all actives have a fitted effect of over 60% in size;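 for activity, negative = inhibition: 0% = DMSO vehicle and full inhibition = artemisinin control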
# Settings: P. falciparum in erythrocytes, SYBR Green DNA, 72 h; series mostly up to 28.7 µM; activity, negative = inhibition: at the top concentration
# Outline: (§1)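 Three-day growth assay of blood-stage parasites in erythrocytes (0.3% parasitemia, 2.5% hematocrit) at 37 C, 5% CO2, quantified by SYBR Green DNA staining after overnight detergent lysis.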
# Potency is the fitted concentration of half-maximal effect.
SMILES,"activity, negative = inhibition",Potency
NCC(=O)CCC(=O)O,2.91% (inactive),
CSc1ccc2c(c1)N(CCC1CCCCN1C)c1ccccc1S2 (stereo unspecified),,11.2 µM (active)
COc1ccc2[nH]c(S(=O)Cc3ncc(C)c(OC)c3C)nc2n1 (stereo unspecified),,6.31 µM (active)
COCCOC(=O)C1=C(C)NC(C)=C(C(=O)OC/C=C/c2ccccc2)C1c1cccc([N+](=O)[O-])c1 (stereo unspecified),,10 µM (active)
CC(CN1c2ccccc2Sc2ccccc21)N(C)C (stereo unspecified),3.38% (inactive),
OCc1cc(C(O)CNCCCCCCOCCCCc2ccccc2)ccc1O (stereo unspecified),-14.1% (inactive),
OCCN1CCN(CCCN2c3ccccc3Sc3ccc(Cl)cc32)CC1,,3.16 µM (active)
NC1CCN(c2cccc(Cl)n2)CC1,-7.64% (inactive),
CNC(=O)Oc1ccc2c(c1)[C@]1(C)CCN(C)[C@@H]1N2C,,1.78 µM (active)
C#CCN(C)Cc1ccccc1,6.95% [at 12.8 µM] (inactive),
CCOC(CN1CCN(CC(C)C(=O)c2ccccc2)CC1)c1ccccc1 (stereo unspecified),-17.7% (inactive),
O=C1c2c(O)cccc2Cc2cccc(O)c21,2.93% (inactive),
CN(C)CCN(Cc1ccccc1)c1ccccn1,-4.47% (inactive),
CCCCN1CCCC[C@H]1C(=O)Nc1c(C)cccc1C,-3.23% (inactive),
CN1CCCCC1CCN1c2ccccc2Sc2ccc(S(C)=O)cc21 (stereo unspecified),-25.5% (inactive),
CCN(CC)CCNC(=O)c1c(C)[nH]c(/C=C2\C(=O)Nc3ccc(F)cc32)c1C,,7.94 µM (active)
CC(C)(C)C(=O)C(Oc1ccc(Cl)cc1)n1ccnc1 (stereo unspecified),,10 µM (active)
CNCCCC1c2ccccc2C=Cc2ccccc21,-24.3% [at 12.8 µM] (inactive),
CCCn1cnc2c1c(=O)n(CCCCC(C)=O)c(=O)n2C,-5% (inactive),
Cc1c(O)cccc1C(=O)N[C@@H](CSc1ccccc1)[C@H](O)CN1C[C@H]2CCCC[C@H]2C[C@H]1C(=O)NC(C)(C)C,,11.2 µM (active)

# Test system: FAB9
# Assay: as above
# Settings: P. falciparum in erythrocytes, SYBR Green DNA, 72 h; series mostly up to 28.7 µM; activity, negative = inhibition: at the top concentration
# Outline: as §1
SMILES,"activity, negative = inhibition",Potency
NCC(=O)CCC(=O)O,6.13% (inactive),
Oc1ccc(C(O)CNCCCCCCNCC(O)c2ccc(O)c(O)c2)cc1O (stereo unspecified),-14.7% (inactive),
COCCOC(=O)C1=C(C)NC(C)=C(C(=O)OC/C=C/c2ccccc2)C1c1cccc([N+](=O)[O-])c1 (stereo unspecified),-7.99% (inactive),
CNCCC(Oc1ccc(C(F)(F)F)cc1)c1ccccc1 (stereo unspecified),8.85% (inactive),
CN(C)CCCN1c2ccccc2Sc2ccc(Cl)cc21,1.29% (inactive),
CC(CN1c2ccccc2Sc2ccccc21)N(C)C (stereo unspecified),9.12% (inactive),
OCc1cc(C(O)CNCCCCCCOCCCCc2ccccc2)ccc1O (stereo unspecified),2.74% (inactive),
NC1CCN(c2cccc(Cl)n2)CC1,-5.06% (inactive),
CNC(=O)Oc1ccc2c(c1)[C@]1(C)CCN(C)[C@@H]1N2C,,2 µM (active)
C#CCN(C)Cc1ccccc1,0.0155% [at 12.8 µM] (inactive),
CCOC(CN1CCN(CC(C)C(=O)c2ccccc2)CC1)c1ccccc1 (stereo unspecified),3.96% (inactive),
NC(=O)N/N=C/c1ccc([N+](=O)[O-])o1,-16.5% (inactive),
O=C1c2c(O)cccc2Cc2cccc(O)c21,10.9% (inactive),
c1ccc(CN(CC2=NCCN2)c2ccccc2)cc1,-14.3% (inactive),
CSc1ccc2c(c1)C(N1CCN(C)CC1)Cc1ccccc1S2 (stereo unspecified),-0.362% (inactive),
CN(C)CCN(Cc1ccccc1)c1ccccn1,7.62% (inactive),
CCCCN1CCCC[C@H]1C(=O)Nc1c(C)cccc1C,3.8% (inactive),
CN1CCCCC1CCN1c2ccccc2Sc2ccc(S(C)=O)cc21 (stereo unspecified),-1.58% (inactive),
CC(C(O)c1ccc(O)cc1)N1CCC(Cc2ccccc2)CC1 (stereo unspecified),-25.7% (inactive),
CC(C)(C)C(=O)C(Oc1ccc(Cl)cc1)n1ccnc1 (stereo unspecified),-15.4% (inactive),
CCN(CC)CCNC(C(=O)OCCC(C)C)c1ccccc1 (stereo unspecified),11% (inactive),
CNCCCC1c2ccccc2C=Cc2ccccc21,-22.5% [at 12.8 µM] (inactive),
CN1CCC[C@@H]1Cc1c[nH]c2ccc(CCS(=O)(=O)c3ccccc3)cc12,-5.22% (inactive),
CCCn1cnc2c1c(=O)n(CCCCC(C)=O)c(=O)n2C,8.94% (inactive),
Cc1c(O)cccc1C(=O)N[C@@H](CSc1ccccc1)[C@H](O)CN1C[C@H]2CCCC[C@H]2C[C@H]1C(=O)NC(C)(C)C,-11.6% (inactive),
CN1CCN(C2Cc3ccccc3Sc3ccc(Cl)cc32)CC1 (stereo unspecified),-16.2% (inactive),
CCOc1nc2cccc(C(=O)O)c2n1Cc1ccc(-c2ccccc2-c2nn[nH]n2)cc1,1.32% (inactive),

# Test system: GB4
# Assay: as above
# Settings: P. falciparum in erythrocytes, SYBR Green DNA, 72 h; series mostly up to 28.7 µM; activity, negative = inhibition: at the top concentration
# Outline: as §1
SMILES,"activity, negative = inhibition",Potency
NCC(=O)CCC(=O)O,-1.75% (inactive),
Oc1ccc(C(O)CNCCCCCCNCC(O)c2ccc(O)c(O)c2)cc1O (stereo unspecified),,13.5 µM (active)
CSc1ccc2c(c1)N(CCC1CCCCN1C)c1ccccc1S2 (stereo unspecified),,10.7 µM (active)
CNCCC(Oc1ccc(C(F)(F)F)cc1)c1ccccc1 (stereo unspecified),,13.5 µM (active)
CN(C)CCCN1c2ccccc2Sc2ccc(Cl)cc21,,8.49 µM (active)
OCc1cc(C(O)CNCCCCCCOCCCCc2ccccc2)ccc1O (stereo unspecified),,9.53 µM (active)
OCCN1CCN(CCCN2c3ccccc3Sc3ccc(Cl)cc32)CC1,,4.55 µM (active)
NC1CCN(c2cccc(Cl)n2)CC1,,7.57 µM (active)
CNC(=O)Oc1ccc2c(c1)[C@]1(C)CCN(C)[C@@H]1N2C,,4.78 µM (active)
C#CCN(C)Cc1ccccc1,-12% [at 12.8 µM] (inactive),
NC(=O)N/N=C/c1ccc([N+](=O)[O-])o1,,13.5 µM (active)
O=C1c2c(O)cccc2Cc2cccc(O)c21,-11.7% (inactive),
CSc1ccc2c(c1)C(N1CCN(C)CC1)Cc1ccccc1S2 (stereo unspecified),,13.5 µM (active)
Cc1ccc2nc(N)[nH]c(=O)c2c1Sc1ccncc1,,10.7 µM (active)
CC(C(O)c1ccc(O)cc1)N1CCC(Cc2ccccc2)CC1 (stereo unspecified),,7.57 µM (active)
CCN(CC)CCNC(=O)c1c(C)[nH]c(/C=C2\C(=O)Nc3ccc(F)cc32)c1C,,7.57 µM (active)
CC(C)(C)C(=O)C(Oc1ccc(Cl)cc1)n1ccnc1 (stereo unspecified),,13.5 µM (active)
CCN(CC)CCNC(C(=O)OCCC(C)C)c1ccccc1 (stereo unspecified),,7.57 µM (active)
CCOc1nc2cccc(C(=O)O)c2n1Cc1ccc(-c2ccccc2-c2nn[nH]n2)cc1,-9.11% (inactive),
